{"source": "PubChem BioAssay (NCI)", "note": "Compounds without any hit were thinned out: in the full panel of roughly 83,000, 20% have a hit.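 Assay: single dose, 48 h. Readout: percent growth (0 = no net growth; negative = cell death). Active: <10.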 Active and inactive are the calls of the source."}
{"tested_on": "MDA-MB-468 breast", "test": "NCI-60 one-dose screen, 48 h (100 = growth as untreated, 0 = no growth, -100 = all killed)", "settings": "10 µM unless noted"}
{"compound": "C=C1NC(=O)C(C(C)CC)NC(=O)C2CSCC(NC(=O)CCC(=O)O)C(=O)NC(Cc3ccccc3)C(=O)NC(C)C(=O)NC(CC(C)CC)C(=O)NC(C(=O)NC(Cc3ccccc3)C(=O)N3CCCC3C(=O)N2)C(C)OC(=O)C(CO)NC(=O)C(C(O)COC)N(C)C(=O)C(C(C)C)NC(=O)C(CC(C)CC)NC1=O", "note": "(centres undefined)", "growth": "0.0436% [6 µM] (active)"}
{"compound": "Cc1cc(SC#N)cc(C(C)(C)C)c1O", "growth": "105% (inactive)"}
{"compound": "O=c1c(Cc2ccc(F)cc2)cc(-c2ccccc2)nn1C/C(=N/O)c1ccccc1", "growth": "41.2% (inactive)"}
{"compound": "CC/C=C\\C[C@H](O)C/C=C1/C(=O)C(Cl)=C[C@@H]1C/C=C\\CCCC(=O)OC", "growth": "-62.1% (active)"}
